Most compounds without a hit are left out; they make up all but 2.8% or so of the library.
PI5P4K alpha inh – blocks human PI5P4K alpha kinase activity; PI5P4Kalpha enzyme, ADP-Glo luminescence, 60 min; hits give low values; hit rate 1.2% among 330,000; max response, %; P48426; active = max response of -50% or lower; inconclusive = between -30% and -50%; inactive = -30% or higher; also: value at the top dose of about 77 µM; % is scaled to controls: 0 for no effect and ±100 for the full control effect
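Controls without substrate or without enzyme flank wells where PI5P4Kalpha converts substrate using 5 microM ATP (final). Incubation lasts 60 minutes at room temperature; ADP formed is read by ADP-Glo luminescence.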
Pol eta inh-1 – DNA polymerase eta (human) inhibition. Q9Y253. recombinant Pol eta, fluorescent DNA replication assay. hit rate 1.2% among 390,000. Potency, µM (titrated, usually from 114 µM), without a hit: top-dose activity change, negative = inhibition, most hits filed as inhibitors; also: potency is read from the fitted curve at half-maximal effect; % is scaled to controls: 0 for no effect and ±100 for the full control effect
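Fluorescent replication assay: 50 nM final substrate added after a 15 min room-temperature compound preincubation with 10 nM enzyme. Signal taken at 0 min and again at 10 min.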
FEN1 inh – human FEN1 inhibition. P39748. hit rate 0.35% among 390,000. Potency, µM (top dose mostly 114 µM), for the others: at the highest dose activity change, negative = inhibition, hits mostly inhibitors. Recombinant FEN1 flap cleavage, fluorescence, 15 min; also: potency is read from the fitted curve at half-maximal effect; % is scaled to controls: 0 for no effect and ±100 for the full control effect; nearly all actives have a fitted effect of over 65% in size
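Concentration–response screening of FEN1 (10 nM): 15 min compound preincubation at room temperature, reaction started with 50 nM substrate and read at 0 and 15 min. Corrected, normalized data were fitted by a four-parameter Hill equation.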
Pol kappa inh-1 – DNA polymerase kappa (human) inhibition. Q9UBT6. purified Pol kappa, fluorescent DNA synthesis assay, 10 min. Potency, µM (series often up to 107 µM), for inactives: at the highest dose activity, negative = inhibition, hits mostly inhibitors. hit rate 0.53% among 400,000; also: potency is read from the fitted curve at half-maximal effect; % is scaled to controls: 0 for no effect and ±100 for the full control effect
Target sequence (Q9UBT6 whole entry, looked up): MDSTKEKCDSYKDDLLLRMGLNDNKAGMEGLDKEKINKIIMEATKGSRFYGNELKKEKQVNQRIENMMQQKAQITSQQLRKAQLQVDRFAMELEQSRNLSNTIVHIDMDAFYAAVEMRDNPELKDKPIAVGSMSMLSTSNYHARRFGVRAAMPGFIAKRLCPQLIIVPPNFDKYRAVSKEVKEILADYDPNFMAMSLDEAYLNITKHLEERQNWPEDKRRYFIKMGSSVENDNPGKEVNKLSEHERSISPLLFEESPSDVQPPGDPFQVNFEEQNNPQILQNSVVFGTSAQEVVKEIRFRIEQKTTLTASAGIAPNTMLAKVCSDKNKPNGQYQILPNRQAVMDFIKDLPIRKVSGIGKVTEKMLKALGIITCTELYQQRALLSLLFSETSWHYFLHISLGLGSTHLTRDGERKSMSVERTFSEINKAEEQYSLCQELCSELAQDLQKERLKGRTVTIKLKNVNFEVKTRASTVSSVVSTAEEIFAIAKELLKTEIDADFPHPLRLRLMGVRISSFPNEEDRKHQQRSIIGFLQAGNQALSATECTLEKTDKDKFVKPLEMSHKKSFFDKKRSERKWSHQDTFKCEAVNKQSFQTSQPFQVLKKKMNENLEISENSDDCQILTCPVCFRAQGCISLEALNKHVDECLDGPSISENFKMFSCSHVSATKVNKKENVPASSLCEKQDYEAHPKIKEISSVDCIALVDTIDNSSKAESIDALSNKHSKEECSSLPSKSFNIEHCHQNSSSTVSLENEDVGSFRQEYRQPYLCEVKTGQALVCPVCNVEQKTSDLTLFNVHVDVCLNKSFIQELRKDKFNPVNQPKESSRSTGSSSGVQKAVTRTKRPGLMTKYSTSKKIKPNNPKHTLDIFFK
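Here, compound and 10 nM enzyme are combined for 15 min at room temperature; adding 50 nM substrate (final) starts DNA synthesis, tracked by fluorescence at 0 and 10 min against buffer-only wells.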
POLI inh – inhibitors of human DNA polymerase iota; Q9UNA4; Pol iota fluorescent replication assay, 10 min; Potency, µM (titrated, usually from 115 µM), inactives show top-dose activity, negative = inhibition, hits mostly inhibitors; hit rate 1% among 390,000; also: potency is read from the fitted curve at half-maximal effect
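Pol iota at 10 nM preincubated 15 min with compounds at room temperature; reaction started with fluorescent substrate, 50 nM final. Fluorescence read kinetically at 0 and 10 min; buffer-only wells as negative control.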
POLB inh – inhibitors of human DNA polymerase beta; hit rate 1.3% among 340,000; Potency, µM (doses to about 114 µM), for inactives: at the top dose activity change, negative = inhibition, hits mostly inhibitors; Pol beta primer extension/strand displacement, fluorescence kinetic; also: potency is read from the fitted curve at half-maximal effect; % is scaled to controls: 0 for no effect and ±100 for the full control effect
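Preincubation: enzyme (10 nM) with compound, 15 min, RT. Reaction: substrate added to 50 nM final. Reads: 0 and 10 min. Analysis: normalized, Hill fit.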
GALK confirm – galactokinase (human) inhibition, confirmation; hit rate 70% among 150; purified GALK, Kinase-Glo ATP depletion luminescence; Potency, µM (doses to about 115 µM), for the others: at the top dose activity, negative = inhibition, usual class: inhibitors; shares compounds with Pol eta inh-1
GALK redox cs – redox cycling activity in phenol red-HRP assay; hit rate 40% among 150; Potency, µM (titrated, usually from 115 µM), for inactives: at the highest dose activity change, negative = H2O2 signal, usual class: inhibitors; Phenol red-HRP H2O2 redox cycling, absorbance 600 nm; shares compounds with Pol eta inh-1; AID 2035
HEK293 tox – HEK-293 cytotoxicity, GALK inhibitor secondary | shares compounds with Pol eta inh-1 | HEK-293 viability, ATP luminescence (CellTiter-Glo), 24/48 h | Potency, µM (titrated, usually from 46.1 µM), for the others: at the highest dose activity change, negative = cytotoxicity, most hits filed as inhibitors | hit rate 10% among 170 | AID 2547; also: potency is read from the fitted curve at half-maximal effect; % is scaled to controls: 0 for no effect and ±100 for the full control effect
Pol kappa inh-2 – confirmation of human DNA polymerase kappa inhibitors; hit rate 76% among 920; Potency, µM, usual class: inhibitors; AID 720501; shares compounds with Pol eta inh-1; purified Pol-kappa, fluorescent strand-displacement substrate; also: potency is read from the fitted curve at half-maximal effect
Pol eta inh-2 – confirmation of human DNA polymerase eta inhibitors; hit rate 64% among 2,600; shares compounds with Pol eta inh-1; Pol eta primer extension, TAMRA/BHQ fluorescence, 10 min; Potency, µM, actives largely listed as inhibitors; AID 720502; also: potency is read from the fitted curve at half-maximal effect
The depositor's hits bear a star; ? = inconclusive; nt = not tested or not shown; [ ] = dose if it differs, or a comment. Unless noted, calls follow the shape of the dose curve; as a rule, active = well fitted curve in the direction sought with a large enough effect; inconclusive = small, poorly fitted or top-dose-only effect, or another doubt; inactive = no such curve, though single readings can be large; an effect the other way counts as inactive or inconclusive.

SMILES	PI5P4K alpha inh	Pol eta inh-1	FEN1 inh	Pol kappa inh-1	POLI inh	POLB inh	Pol eta inh-2	others
CC[C@@H](C)CN1C(=O)N[C@@H](c2ccccc2)C(C(C)=O)=C1C	?	22µM*	0%	?	14µM*	nt	76*
CC(OC(=O)c1ccc(S(=O)(=O)NCc2ccco2)cc1)C(=O)Nc1ccc(Cl)cn1 (stereo unspecified)	?	?	-6%	-19%	?	?	67*
CC(C)c1ccc(C2c3c(-c4ccccc4O)n[nH]c3C(=O)N2CCc2ccccc2)cc1 (stereo unspecified)	nt	-14%	-1%	7%	32%	7%	nt
NC(=O)N/N=C/c1ccc(-c2ccc(S(=O)(=O)Nc3ncccn3)cc2)o1	-12	35µM*	-10%	?	?	nt	67*	Pol kappa inh-2=38*
O=C1CCCc2c1sc1nc3n(c(=O)c21)CCCCC3	2	-12%	-14%	0%	15%	29%	nt
CCc1cc2c(SCc3ccc(C(=O)OC)o3)ncnc2s1	5	-24%	-2%	6%	60%	36%	nt
CC(=O)Nc1ccc(C=NNc2ccc([N+](=O)[O-])cc2S(=O)(=O)Nc2ccccc2C(=O)O)cc1	-64*	50µM*	?	-43%	?	nt	nt	Pol kappa inh-2=?
Cc1ccc(/C=C2/SC(=S)N(c3ccc(S(=O)(=O)Nc4nccs4)cc3)C2=O)cc1	-68*	40µM*	?	?	18µM*	?	76*
Cn1c(=O)c(C(=O)COC(=O)c2cc(C3CC3)nc3ccccc23)c(N)n(Cc2ccccc2)c1=O	2	-4%	?	-7%	5%	32%	nt
Cc1ccc(/C=C2\SC(=S)N(Cc3ccccc3)C2=O)o1	nt	-1%	1%	-12%	-9%	0%	nt
CCOC(=O)C1CCCCN1C(=O)CCn1nnnc1CN1CCOCC1 (stereo unspecified)	4	-8%	-4%	-6%	16%	2%	nt
S=C(NCCc1ccccn1)Nc1cccc(Cl)c1	-7	-20%	-13%	-5%	21%	0%	nt
Cc1ccc2oc(-c3ccc(NC(=O)c4ccncc4)cc3O)nc2c1	-7	11%	-7%	-11%	76%	?	nt
Cc1[nH]c(=O)[nH]c(=O)c1S(=O)(=O)Nc1cccc(Cl)c1C	nt	-17%	17%	-11%	10%	-5%	nt
Cc1cccc(Oc2ccccc2NS(=O)(=O)c2ccc(CCC(=O)O)cc2)c1	-14	20µM*	-2%	-44%	?	nt	85*	Pol kappa inh-2=19*
Cn1c(CNC(=O)CCNC(=O)c2cccc(Cl)c2)cc(=O)n(C)c1=O	0	-17%	-3%	2%	-3%	-1%	nt
O=C1CCCC2=C1C1(CCC1)N=C(Nc1nc3ccccc3o1)N2	nt	nt	nt	nt	nt	nt	nt	HEK293 tox=-1%
Cc1cc(N)n(-c2ccc(Oc3ccccc3)c(S(=O)(=O)O)c2)n1	-4	18µM*	7%	?	?	14µM*	nt	Pol kappa inh-2=?
COc1ccc(C(=O)NCC(=O)OCC(=O)Nc2sccc2C#N)cc1OC	-58*	50µM*	1%	?	-75%	?	?
C=CCOc1ccccc1/C=c1\sc2nc(=O)c(C)nn2c1=O	nt	28µM*	-7%	50µM*	10µM*	25µM*	21*	Pol kappa inh-2=38*
O=C(O)C1Cc2ccccc2CN1C(=O)COc1ccc(Br)cc1 (stereo unspecified)	2	10µM*	0%	79µM*	?	32µM*	27*
COc1ccc(C2NC(=O)N(C)C3=C2C(=O)N(c2cccc(C(=O)O)c2)C3)cc1 (stereo unspecified)	nt	-9%	5%	-13%	8%	5%	nt
NC(=O)c1ccc(-n2nnnc2SCC(=O)c2ccc(O)c(O)c2)cc1	?	10µM*	-13%	25µM*	14µM*	10µM*	43*
CC(=O)c1ccc(NC(=O)Nc2ccc3snnc3c2)cc1	nt	?	?	-24%	89µM*	?	nt	Pol kappa inh-2=?
COc1ccccc1NC(=S)NC(=O)/C=C/c1ccco1	?	20µM*	-7%	?	?	45µM*	?
Cc1ccc(O)c(N=Cc2cc(Cc3ccccc3)cc([N+](=O)[O-])c2O)c1	-64*	79µM*	?	?	?	5.6µM*	nt	Pol kappa inh-2=67*
O=C(Nc1nnc(-c2ccccc2F)s1)C1CCCO1 (stereo unspecified)	?	14µM*	1%	?	50µM*	32µM*	?
O=C(COC(=O)C1CC1)Nc1ncc(Cl)cc1Cl	-17	28µM*	-8%	-38%	?	nt	48*
CC(C)[C@H](/C=C/C[Si](C)(C)C)[C@H](C)C(O)/C=C/CCCOC(=O)C(C)(C)C (stereo partly specified)	nt	nt	-19%	-6%	-23%	nt	nt
Cc1c([N+](=O)[O-])nnn1-c1cc(Cl)cc(Cl)c1	-5	-13%	-6%	10%	41%	2%	nt
